Screening data: PubChem, National Center for Advancing Translational Sciences (NCATS)
The list is not random: actives were taken first. Their share in the collection is about 6.9%.
Giardia killer: Small Molecules that selectively kill Giardia lamblia: qHTS. Giardia lamblia trophozoite viability. activity change, % at 7.66 µM, hits read low. AID 540267, 2011. 0.15% of 340,000 active; in the data active = activity change below about -80%; inconclusive = between about -30% and that limit;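 note: parasites exposed to compound for two days anaerobically before the ATP read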
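ATP-content bioluminescence gauges trophozoite survival. Cells (100/well) receive compound and incubate anaerobically for 48 hrs at 37 deg C; detection reagent follows for 15-30 min at room temperature.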
KB-V1 cytotox: qHTS assay for MDR1-selective chemotherapeutics: Primary screen using the drug-selected MDR subline cells KB-V1 | KB-V1 MDR cells viability, CellTiter-Glo, 72 h | Potency, µM (doses to about 46.1 µM), usual class: cytotoxic | 3.4% of 400,000 active | AID 1347076, 2019; note: nearly all actives have a fitted effect of over 60% in size
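Drug-selected KB-V1 cells, grown in DMEM lacking phenol red with 10% FBS, receive compound titrations; after three days at 37 degrees C, surviving cell ATP is quantified by CellTiter-Glo luminescence and responses normalized and curve-fitted.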
S-ASM inh: Inhibitors of Secretory Acid Sphingomyelinase (S-ASM): qHTS; Sphingomyelin phosphodiesterase (Homo sapiens), P17405; placental ASM, HMU-PC fluorogenic substrate, 60 min; Potency, µM (top dose mostly 57.5 µM), most hits filed as inhibitors; 0.006% of 340,000 active; AID 504937, 2011
Target sequence (P17405 47-631 limits assumed): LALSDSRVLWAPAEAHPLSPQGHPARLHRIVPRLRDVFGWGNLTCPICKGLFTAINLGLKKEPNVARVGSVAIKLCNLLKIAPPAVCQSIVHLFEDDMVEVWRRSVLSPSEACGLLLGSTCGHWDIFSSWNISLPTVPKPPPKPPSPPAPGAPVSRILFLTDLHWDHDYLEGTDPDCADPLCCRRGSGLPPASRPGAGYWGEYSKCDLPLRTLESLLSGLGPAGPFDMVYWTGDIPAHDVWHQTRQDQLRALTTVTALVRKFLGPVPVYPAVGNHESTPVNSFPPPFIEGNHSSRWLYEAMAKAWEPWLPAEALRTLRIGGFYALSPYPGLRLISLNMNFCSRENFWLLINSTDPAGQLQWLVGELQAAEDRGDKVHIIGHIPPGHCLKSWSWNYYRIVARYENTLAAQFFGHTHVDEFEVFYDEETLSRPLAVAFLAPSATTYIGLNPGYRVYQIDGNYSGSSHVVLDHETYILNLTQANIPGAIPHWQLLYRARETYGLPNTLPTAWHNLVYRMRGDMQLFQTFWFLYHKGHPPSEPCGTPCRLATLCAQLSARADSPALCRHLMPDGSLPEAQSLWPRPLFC
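Human placenta-derived ASM preincubated with compound 10 min at room temperature, then reacted with 9 uM (final) fluorogenic HMU-PC substrate for 60 min at 37 C. Stop solution raises pH to 10; fluorescence read at Ex 386/Em 447 nm.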
SW480 rerep: A quantitative high throughput screen for small molecules that induce DNA re-replication in SW480 colon adenocarcinoma cells. SW480 DNA re-replication, Hoechst DNA content imaging, 48 h. Potency, µM (highest dose often 46.1 µM), actives largely listed as activators. 1.8% of 340,000 active. AID 624297, 2012; note: nearly all actives have a fitted effect of over 55% in size
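First, 250 cells per well were seeded. Next, compound or vehicle (23 nL) was pinned in, plates sat 48 hr at 37 C. Finally Hoechst was added for 40 min before fluorescence scanning.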
KB-3-1 cytotox: qHTS assay for MDR1-selective chemotherapeutics: Primary screen using the parental adenocarcinoma cell KB-3-1; KB-3-1 viability, CellTiter-Glo ATP luminescence, 72 h; Potency, µM (series often up to 46.1 µM), actives largely listed as cytotoxic; 1.4% of 400,000 active; AID 1347075, 2019; note: nearly all actives have a fitted effect of over 60% in size
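Luminescent ATP read-out (CellTiter-Glo) measures survival of drug-naive KB-3-1 cells after 72 h compound exposure at 37 °C. Titration series was screened from lowest to highest concentration, with DMSO vehicle plates as background controls.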
MCF10A rerep: A quantitative high throughput screen for small molecules that induce DNA re-replication in MCF 10a normal breast cells; 2.9% of 350,000 active; Potency, µM (titrated, usually from 46.1 µM), usual class: activators; MCF 10A DNA re-replication, Hoechst nuclear intensity, 48 h; AID 624296, 2012; note: nearly all actives have a fitted effect of over 50% in size
Large screens that a line does not name were inactive; ! = not active in a repeat. Unless noted, calls come from the whole dose curve; as a rule, active = well fitted curve in the direction sought with a large enough effect; inconclusive = small, poorly fitted or top-dose-only effect, or another doubt; inactive = no such curve, though single readings can be large; an effect the other way counts as inactive or inconclusive.

Cc1nc(SCc2cccc(Cl)c2)nc2c1CCCC2	KB-V1 cytotox inconclusive (no result: Giardia killer, S-ASM inh, SW480 rerep, MCF10A rerep)
COc1ccc(NC(=O)N2c3ccc(OC)cc3C(C)=CC2(C)C)cc1	KB-V1 cytotox inconclusive, MCF10A rerep 21µM
O=C(O)c1ccccc1NS(=O)(=O)c1ccc(N/N=C/c2ccc(O)c(O)c2)c([N+](=O)[O-])c1	S-ASM inh inconclusive
Cc1csc(NC(=O)CSc2ccc(-c3ccccc3)nn2)n1	KB-V1 cytotox 23.1µM
Cc1ccc(S(=O)(=O)c2cn(C)c3cc(N4CCOCC4)c(F)cc3c2=O)c(C)c1	none (no result: Giardia killer, S-ASM inh, SW480 rerep, MCF10A rerep)
COC(=O)CN(C(=S)Nc1ccc(F)cc1)C1CC(=O)N(c2ccccc2)C1=O (configuration not stated)	none
COc1ccc(/C=C/C(=O)N2CCCc3ccccc32)cc1	Giardia killer inconclusive, KB-V1 cytotox 13µM, SW480 rerep inconclusive, MCF10A rerep inconclusive
COc1ccccc1NC(=O)Cc1noc(CSc2nnc(C)n2C)n1	MCF10A rerep 0.65µM
O=C(NCCc1ccco1)C(=O)NCC1OCCCN1S(=O)(=O)c1ccc(F)cc1 (configuration not stated)	none
CCCNC(=O)c1n[nH]c(=O)c2ccccc12	none
CC(C)(C)c1nc(-c2ccccc2)nc2c1OCCC2	KB-V1 cytotox inconclusive, MCF10A rerep 25.9µM
C(=Nc1cccnc1)c1ccnc2ccccc12	none (no result: Giardia killer, S-ASM inh, SW480 rerep, MCF10A rerep)
Cc1ccc2c(Cl)c(C(=O)NCc3cccnc3)sc2c1	KB-V1 cytotox 14.6µM
COC(=O)c1sccc1NC(=O)c1cc(-c2ccc(C)cc2)nc2ccccc12	none
O=C1NC[C@H](Cc2ccccc2)N(CCc2cccc(F)c2)C1=O	KB-V1 cytotox inconclusive
Cc1ccc2oc(-c3cccc(NC(=O)COc4ccc(Cl)cc4)c3C)nc2c1	none (no result: Giardia killer, S-ASM inh, SW480 rerep, MCF10A rerep)
CCCCC(=O)O[C@]1(C(=O)CO)CCC2C3CCC4=CC(=O)CCC4(C)C3C(O)CC21C (some centres not stated)	none (no result: Giardia killer, KB-V1 cytotox, S-ASM inh, KB-3-1 cytotox)
Cc1ccc(NC(=O)CSc2nc(NS(=O)(=O)c3ccc(C)cc3)cc(=O)[nH]2)cc1	KB-V1 cytotox 4.1µM, MCF10A rerep inconclusive
COc1ccccc1NC(=O)c1ccc(CN(c2cc(Cl)ccc2C)S(=O)(=O)c2ccccc2)cc1	none
Cc1cc(-c2ccc(C)c(S(=O)(=O)NCC3CCN(Cc4ccc(F)cc4)CC3)c2)on1	SW480 rerep 2.9µM, KB-3-1 cytotox inconclusive
CCCCc1ccc(NC(=S)Nc2ccc(Cl)c(S(=O)(=O)N(C)C)c2)cc1	KB-V1 cytotox 23µM, KB-3-1 cytotox inconclusive, MCF10A rerep inconclusive
CSc1ccccc1NC(=O)COc1ccc(Cl)cc1Cl	SW480 rerep inconclusive, KB-3-1 cytotox inconclusive
CCOC(=O)Cc1csc(NC(=O)c2ccc(Cl)s2)n1	KB-3-1 cytotox inconclusive
O=C(Nc1ccc(Cl)cc1)C(NS(=O)(=O)c1cccs1)c1ccccc1 (configuration not stated)	none (no result: Giardia killer, S-ASM inh, SW480 rerep, MCF10A rerep)
C/C(=N/NC(=O)CN(c1ccccc1)S(=O)(=O)c1ccccc1)c1ccccc1O	SW480 rerep 16µM, KB-3-1 cytotox inconclusive
CCC1CCC/C1=N\NC(=O)c1cc(C)[nH]n1 (configuration not stated)	SW480 rerep 16.4µM, MCF10A rerep 2.91µM
CCOC(=O)c1ccc(NC(=O)CSc2nnc(-c3ccncc3)n2-c2ccccc2)cc1	none (no result: Giardia killer, S-ASM inh, SW480 rerep, MCF10A rerep)
OC(CCc1cccc(Cl)c1)c1cccs1 (configuration not stated)	KB-V1 cytotox inconclusive
COc1ccccc1NS(=O)(=O)c1cc([N+](=O)[O-])ccc1N/N=C/c1c[nH]c2ccccc12	KB-V1 cytotox inconclusive, SW480 rerep inconclusive, KB-3-1 cytotox inconclusive, MCF10A rerep 8.2µM
Cc1ccc(NC(=O)Cn2c(=O)n(Cc3nc(C)no3)c(=O)c3cc4c(cc32)OCO4)c(Cl)c1	none (no result: Giardia killer, S-ASM inh, SW480 rerep, MCF10A rerep)
